Bioassay records from PubChem BioAssay.
Sampled rows, rich in hits. Any-hit rate of the full collection: about 12%.
HP1b binding inh = inhibitors of HP1-beta chromodomain binding to methylated histone tails. P83916. AlphaScreen HP1-beta / biotin-H3K9me3 peptide binding. Potency, µM (doses to about 114 µM), for inactives: at the top dose activity change, negative = inhibition, usual class: inhibitors. hit rate 0.56% among 390,000; also: potency is read from the fitted curve at half-maximal effect; nearly all actives have a fitted effect of over 70% in size
Target sequence (P83916 whole entry, looked up): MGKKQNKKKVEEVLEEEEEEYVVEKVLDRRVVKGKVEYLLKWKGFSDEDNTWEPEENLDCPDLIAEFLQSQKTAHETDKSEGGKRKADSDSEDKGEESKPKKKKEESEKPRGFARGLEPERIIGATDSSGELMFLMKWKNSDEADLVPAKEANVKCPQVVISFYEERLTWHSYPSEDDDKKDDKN
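Compound inhibition of the preformed complex between 50 nM HP1-beta and 50 nM biotinylated H3K9me3 peptide was read by AlphaScreen. Buffer was PBS pH 7.4 with 0.01% Tween-20. Incubations ran 30 min at room temperature, with 10 ug/mL donor/acceptor beads.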
JMJD2A Tudor inh = JMJD2A Tudor domain (human) inhibition; O75164; AlphaScreen JMJD2A-Tudor / H3K4me3 peptide binding; Potency, µM (series often up to 114 µM), inactives show top-dose activity change, negative = inhibition, usual class: inhibitors; hit rate 4.4% among 390,000; AID 504339; also: potency is read from the fitted curve at half-maximal effect; % is scaled to controls: 0 for no effect and ±100 for the full control effect; nearly all actives have a fitted effect of over 50% in size
BAZ2B block = blocks human BAZ2B; Q9UIF8; AlphaScreen BAZ2B-H3K14Ac peptide displacement; Potency, µM (doses to about 114 µM), without a hit: at the highest dose activity change, negative = inhibition, hits mostly inhibitors; hit rate 4.4% among 360,000; AID 504333; also: potency is read from the fitted curve at half-maximal effect; % is scaled to controls: 0 for no effect and ±100 for the full control effect; nearly all actives have a fitted effect of over 60% in size
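Multi-concentration screen (max 110 uM) measuring displacement of acetylated histone H3 peptide from BAZ2B by AlphaScreen, using 50 nM protein, 50 nM peptide and 10 ug/mL streptavidin donor plus Ni-chelate acceptor beads.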
G9a block = blocks human histone lysine methyltransferase G9a | hit rate 8.8% among 350,000 | Q96KQ7 | Potency, µM (top dose mostly 102 µM), for the others: top-dose activity, negative = inhibition, most hits filed as inhibitors | G9a H3K9 monomethylation, AlphaScreen, 2 h; also: potency is read from the fitted curve at half-maximal effect; % is scaled to controls: 0 for no effect and ±100 for the full control effect; nearly all actives have a fitted effect of over 75% in size
Target sequence (Q96KQ7 913-1193 limits assumed): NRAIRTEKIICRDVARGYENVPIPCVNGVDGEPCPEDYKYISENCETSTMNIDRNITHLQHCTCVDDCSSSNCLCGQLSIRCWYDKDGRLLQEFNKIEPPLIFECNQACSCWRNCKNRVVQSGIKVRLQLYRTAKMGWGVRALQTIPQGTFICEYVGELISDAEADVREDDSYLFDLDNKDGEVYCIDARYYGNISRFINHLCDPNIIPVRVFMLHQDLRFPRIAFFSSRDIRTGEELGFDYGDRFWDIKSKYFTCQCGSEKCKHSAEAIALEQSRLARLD
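Enzyme 20 nM + cpd, 15 min RT; add b-H3K9 pep 500 nM / SAM 20 uM; 2 h RT; anti-H3K9me1 Ab 0.5 ug/mL + SA donor / anti-rabbit acceptor beads 20 ug/mL each, 10 min; AlphaScreen read.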
PLK1 PBD block = inhibitors of human PLK1 polo-box domain binding. P53350. Plk1 PBD binding of FITC phosphopeptide, fluorescence polarization. Potency, µM, without a hit: max response, negative = inhibition, most hits filed as inhibitors. hit rate 2.8% among 360,000. AID 720504; also: potency is read from the fitted curve at half-maximal effect; series mostly up to about 57 µM; % is scaled to controls: 0 for no effect and ±100 for the full control effect; nearly all actives have a fitted effect of over 65% in size
PI5P4Ka inh = blocks human PI5P4K alpha kinase activity | hit rate 1.2% among 330,000 | PI5P4Kalpha enzyme, ADP-Glo luminescence, 60 min; active compounds read low | max response, %; active = max response of -50% or lower; inconclusive = between -30% and -50%; inactive = -30% or higher; also: value at the top dose of about 77 µM; % is scaled to controls: 0 for no effect and ±100 for the full control effect
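Enzyme plus substrate dispensed, test compounds pinned in, then ATP (5 microM final) added. After 60 min at RT, ADP-Glo reagent 1 for 45 min and reagent 2 for 30 min preceded luminescence imaging.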
* hit, by the source's call; ? = inconclusive; nt = no result given; [ ] = another dose, or the depositor's remark. Unless noted, calls follow the shape of the dose curve; as a rule, active = well fitted curve in the direction sought with a large enough effect; inconclusive = small, poorly fitted or top-dose-only effect, or another doubt; inactive = no such curve, though single readings can be large; an effect the other way counts as inactive or inconclusive.

SMILES | HP1b binding inh | JMJD2A Tudor inh | BAZ2B block | G9a block | PLK1 PBD block | PI5P4Ka inh
C=CCn1c(SCC(=O)c2ccc(O)c(O)c2)nnc1-c1cccnc1 | 25µM* | -23%[11.4 µM] | 35µM* | nt | -16% | -51*
Cc1ccc(S(=O)(=O)c2nc(-c3ccc(F)cc3)oc2N2CCOCC2)cc1 | 16% | -18% | -32% | 35µM* | -6% | -1
S=c1[nH]nc(-c2ccc(Br)cc2)n1-c1ccc(Br)cc1 | 20% | -31% | -12% | 8.9µM* | -23% | 9
Cc1ccc2cc(CN(C(=O)c3cccc(Cl)c3)c3ccccc3)c(=O)[nH]c2c1 | 38% | -6% | -2% | -3%[59 µM] | nt | nt
CC1CN(C(=O)c2ccc(OC3CCN(Cc4ccccn4)CC3)cc2)CCN1C (configuration not stated) | 13% | ? | ? | nt | -10% | -1
Cc1ncc([N+](=O)[O-])n1CCOC(=O)NC(NCc1ccccc1)C(Cl)(Cl)Cl (configuration not stated) | 27% | -16% | -1% | nt | -4% | -1
COc1ccc(NC(=O)CSc2nccn2Cc2ccco2)c(OC)c1 | 28% | -12% | -39% | -18%[59 µM] | -12% | -9
CC(CNC(=O)CN(C)CC(=O)Nc1ccccc1Br)c1ccccc1 (configuration not stated) | 32% | 5% | 13% | 45µM* | 2% | 5
CCOC(=O)N1CCN(C(=O)c2ccccc2N(Cc2ccccc2)S(=O)(=O)c2ccccc2)CC1 | 14% | -8% | -12% | 1% | 3% | -1
Cc1ccc(-c2cnc(SCCNC(=O)c3ccco3)[nH]2)cc1 | 0% | -21% | -34% | 45µM* | -1% | 1
COc1ccc2c(c1)CCC1(C)CC(=O)C(Br)=C21 (configuration not stated) | nt | nt | nt | nt | 5% | 1
O=C(CSc1nnc(-c2ccccc2O)n1-c1ccccc1)Nc1cccc(C(=O)O)c1 | 18% | -3% | ? | 50µM* | -1% | -14
CC1(C)CC(=O)C(Sc2nnc(-c3ccc(O)cc3)n2CC2CCCO2)C(=O)C1 (configuration not stated) | 42% | -21% | ? | 28µM* | -7% | nt
C=CCN=C1NN=C(c2cc(C)n(CCOC)c2C)CS1 | 37% | -5% | ? | -5%[59 µM] | -1% | 2
S=c1[nH]nc(COc2ccc(Cl)cc2)n1Cc1ccccc1 | 23% | -18% | -17% | ? | -18% | -7
CC(=O)C1=C(O)C(=O)N(c2cc(C(C)(C)C)on2)C1c1ccc(Br)cc1 (configuration not stated) | 35% | ? | -37% | 45µM* | ? | nt
CCCNC(=O)c1cc(C2CCCCN2C(=O)c2ccc3c(c2)CCO3)on1 (configuration not stated) | nt | nt | nt | nt | -2% | -14
CCOC(=O)/C=C/c1cc(F)ccc1O | nt | nt | nt | nt | -4% | 2
CC12CCC(C(=O)NCc3ccco3)(OC1=O)C2(C)C (configuration not stated) | 9% | -13% | -30% | -23%[12.7 µM] | -1% | nt
CCOc1ccc(-c2nnc(NC(=O)Cc3cc(OC)c(OC)c(OC)c3)o2)cc1 | 36% | 28µM* | 22µM* | -9%[2.33 µM] | -10% | 4
CC1=CC(C)(C)Nc2ccc(OC(=O)C(C)N3C(=O)c4ccccc4C3=O)cc21 (configuration not stated) | ? | ? | 22µM* | 10µM* | -18% | 0
CCCN(C)C1CN(Cc2cn(Cc3cc(C)cc(C)c3)nn2)S(=O)(=O)C1 (configuration not stated) | nt | nt | nt | nt | -6% | 1
Cc1c(C(=O)N2CCOCC2)c(S(=O)(=O)Nc2ccc(C(C)C)cc2)c(C)n1C | -7% | ? | -19%[57.1 µM] | 7% | 27µM* | -16
Cc1ccc2[nH]c3c(NCc4ccco4)ncnc3c2c1 | -13% | -33% | ? | 50µM* | -8% | -28
COc1ccc(NC(=O)COC(=O)c2cc3c(s2)CCC3)cc1 | ? | ? | 79µM* | 10%[12.7 µM] | -20% | ?
SMILES | HP1b binding inh | JMJD2A Tudor inh | BAZ2B block | G9a block | PLK1 PBD block | PI5P4Ka inh
CCOc1ccccc1Nc1ccc2cc(S(=O)(=O)N3CCCCC3)ccc2n1 | 107% | 49% | 34% | ? | nt | nt
CCCC(C)NCC(=O)Nc1ccccc1-c1ccccc1 (configuration not stated) | ? | 1.1µM* | ? | ? | -7% | -23
Cc1ccc2nc(SCC(=O)NCc3ccccc3)nc(=O)n2c1 | 29% | -15% | 7% | -4%[0.501 µM] | 0% | -8
CCOC(=O)C1=C(C)NC(=O)NC1c1ccc(OCC(=O)Nc2ccccc2)c(OC)c1 (configuration not stated) | 24% | -19% | 7% | -3%[59 µM] | 2% | -4
O=C(O)c1ccccc1-c1ccccc1C(=O)Nc1ccc2c(c1)C(O)c1ccccc1-2 (configuration not stated) | nt | nt | nt | nt | 1% | 1
Nc1nc(C23CC4CC(CC(C4)C2)C3)[nH]c(=O)n1 | 28% | -7% | -10% | -4%[59 µM] | -3% | 0
CN(C)Cc1cc(O)c(CN(C)C)cc1O | ? | 0.79µM* | 22µM* | 1.4µM* | ? | -5
Cc1cccc(NC(=O)c2ccccc2[N+](=O)[O-])n1 | 41% | 4% | 5% | -6%[59 µM] | -5% | -3
COc1nc(N)nc(NC(=O)c2cccs2)c1N=O | 14% | 28µM* | nt | nt | ? | -22
NC(=S)NNC(=O)C12CC3CC(CC(C3)C1)C2 | 9% | -9% | -32% | ? | 27µM* | -8
CC(C(=O)Nc1ccc(C(F)(F)F)cc1)N(C)CC(=O)N1CCN(Cc2ccccc2)CC1 (configuration not stated) | 20µM* | 0.89µM* | nt | nt | -3% | 9
O=S(=O)(c1cccc2cnccc12)N1CCCNCC1 | 5% | 89µM* | 4% | ? | -5% | -1
O=C(NCc1ccc(F)cc1)c1cnc(N2CCOCC2)c2ccccc12 | 31%[57 µM] | 1% | 11% | 5%[59 µM] | nt | nt
COc1ccccc1OCC(=O)Nc1ccc2c(c1)n(C)c(=O)n2C | 29% | -6% | 56µM* | ? | -1% | 4
CCc1ccc(NC(=O)c2ccc(Cn3nc(N4CCN(c5ccccc5)CC4)ccc3=O)o2)cc1 | 2% | ? | 50µM* | ? | nt | nt
COC(=O)c1c(NC(=O)CS(=O)(=O)c2ccccc2)sc(C)c1C | -6% | -16% | -7% | 6%[0.501 µM] | -16% | 0
O=C(CSc1ccccn1)Nc1nc2ccccc2s1 | 33% | 1% | 3% | 13%[59 µM] | -1% | -2
Cc1cc(C(=O)COC(=O)c2ccc(Cl)c(S(N)(=O)=O)c2)c(C)n1C1CC1 | ? | ? | ? | 50µM* | 0% | -8
CCCCC(=O)OCC(=O)Nc1cccc(S(=O)(=O)NC2=NCCCCC2)c1 | -12% | ? | -1% | -5% | 24µM* | -18
